# Most compounds without a hit are left out; they make up all but 4.7% or so of the library.
# D1 potentiator – potentiators of human D1 dopamine receptor | P21728 | HEK293 TREx D1 cells, calcium flux, dopamine EC20 potentiation | potentiation, % at 10 µM | 0.036% of 360,000 active; in the data active = potentiation above about 30%; also: 0% is about no effect
# TRHR enhancer – allosterically enhances the human TRH receptor. TRHR cells, fluo-8 calcium fluorescence, EC20 TRH enhancement. P34981. 0.66% of 360,000 active. enhancement, % at 2 µM; in the data active = enhancement above about 30%; also: 0% is about no effect
# Target sequence (P34981 whole entry, looked up): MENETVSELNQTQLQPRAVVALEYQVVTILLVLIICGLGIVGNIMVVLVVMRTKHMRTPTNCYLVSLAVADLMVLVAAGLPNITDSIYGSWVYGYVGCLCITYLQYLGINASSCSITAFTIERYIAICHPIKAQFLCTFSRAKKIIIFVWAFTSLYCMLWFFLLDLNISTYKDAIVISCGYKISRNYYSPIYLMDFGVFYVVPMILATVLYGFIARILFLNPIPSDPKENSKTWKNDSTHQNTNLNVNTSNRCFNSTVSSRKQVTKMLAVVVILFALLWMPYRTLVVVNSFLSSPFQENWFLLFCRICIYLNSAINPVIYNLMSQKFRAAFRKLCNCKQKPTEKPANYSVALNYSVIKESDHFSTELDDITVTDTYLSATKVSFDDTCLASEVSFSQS
#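 TRHR-expressing cells loaded with fluo-8 calcium dye were read kinetically (ex 480/em 530) during compound addition, then stimulated with an EC20 of TRH (10 nM final). Enhancement of the Gq-mediated intracellular calcium response was scored.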
# D1 agonist – human D1 receptor agonism; AID 504660; activation, % at 2 µM; 1% of 360,000 active; HEK293 T-REx D1 cells, calcium flux, agonist mode; P21728; also: 0% is about no effect
#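 Tetracycline-induced HEK293 TREx D1 cells, force-coupled to calcium signalling, were dye-loaded with a no-wash calcium kit. Compound was pin-added after a 10 s baseline. Fluorescence was read kinetically at 1 cycle/s for 180 s, with calcium rises flagged as agonism.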
# D1 antag – antagonists of human D1 dopamine receptor; P21728; HEK293 TREx D1 cells, calcium flux, dopamine EC80; stronger effect = lower value; activity change, negative = inhibition, % at 10 µM; 3.2% of 360,000 active; AID 504652; in the data active = activity change below about -30%; also: % is scaled to controls: 0 for no effect and ±100 for the full control effect
#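 Using tetracycline-induced force-coupled D1 Hek293 cells and a calcium dye, signals were followed for 180 s after compound, then for 180 s after EC80 dopamine, to detect inhibitors.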
# TRHR ag – activates the human TRH receptor. activation, % at 2 µM. TRHR cells, calcium flux fluo-8, FDSS agonist mode. 0.18% of 360,000 active; also: 0% is about no effect
#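 In this calcium-flux screen, cells bearing human TRHR are dye-loaded with fluo-8, baselined for 10 cycles, then exposed to library compounds; positive kinetic calcium responses during the agonist phase mark hits, with TRH as control.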
# Active calls of the source: *; . = no result shown. Rule as the data show it, unless noted: active = activation above about 30%; inactive = the rest.
SMILES,D1 potentiator,TRHR enhancer,D1 agonist,D1 antag,TRHR ag
O=C(O)c1ccc(Nc2ncnc3c2cnn3Cc2ccccc2)cc1,-1,3,6,-46*,0
COc1ccc(/C=C/c2nc(C#N)c(N3CCCCC3)o2)cc1OC,0,0,1,9,-2
Cc1ccc(S(=O)(=O)c2cn(C)c3cc(N4CCCCC4)c(F)cc3c2=O)cc1,-1,4,-1,-3,0
N#Cc1ccc(S(=O)(=O)N2CCC(Oc3cccc(C(F)(F)F)c3)CC2)cc1,-2,-6,2,1,2
Cc1[nH]c2ccccc2c1-c1nc2ccccc2[nH]1,-12,7,14,-77*,-1
COc1ccc(-c2nc(C)c(CCNC(=O)c3ccccc3Br)s2)cc1OC,-6,3,0,-12,0
Nc1cc2c(cc1C(=O)c1ccccc1)OCCO2,8,2,0,11,0
CCN(c1ccc(OC)cc1)S(=O)(=O)c1ccc(-c2ccc(=O)[nH]n2)o1,5,1,8,-41*,2
COc1cc(/C=C/C(=O)/C=C(O)/C=C/c2ccc(O)c(OC)c2)ccc1O,-2,-8,262*,-16,58*
CN(C)c1ccc(-n2cccc2/C=C/[N+](=O)[O-])cc1,-13,-11,3,-22,2
CCCN(CCC)c1nc(-c2ccccn2)nc2ccccc12,-3,2,0,25,-1
CCC(=O)Nc1ccc(CC)cc1-c1nc2ccccc2n(CC(=O)Nc2cccc(Cl)c2)c1=O,-1,1,3,2,0
COc1ccc(CN(C(=O)c2snc(C(N)=O)c2N)C(C(=O)NC2CCCC2)c2ccc(OC)c(OC)c2)cc1 (stereo not given),3,15,3,-5,0
O=C(O)c1ccc(CN2C(=O)c3cccc4c([N+](=O)[O-])ccc(c34)C2=O)cc1,-2,-12,34*,2,12
CC(=O)Nc1ccc(Nc2ncnc3c2c(-c2ccccc2)cn3-c2ccc(C)c(Cl)c2)cc1,1,5,-2,0,0
CCc1cc2c(cc3c(=O)n(CC(=O)N4CCCCC4)nc(CC)n32)s1,-1,9,0,-10,1
CCNc1ccc2noc3c2c1C(=O)c1ccccc1-3,3,31*,313*,-44*,122*
CCCC/C(=N\NC(=O)c1ccc(Br)o1)c1ccccc1,-4,-6,1,-66*,0
CCOC(=O)c1ccc(NC(=S)N2CCCC(C(=O)N3CCCC3)C2)cc1 (stereo not given),-10,3,2,-89*,0
O=C(NCCc1c[nH]c2ccccc12)/C(=C\c1cccnc1)NC(=O)c1cccs1,2,3,3,4,0
COCCN(C(=S)Nc1cccc(C)c1C)C(C)c1ccco1 (stereo not given),-6,-8,2,18,0
CCc1ccc(OCC(=O)Nc2ccc(S(=O)(=O)Nc3ccccn3)cc2)cc1,-6,7,42*,-17,0
CCc1noc(C)c1C(=O)Oc1ccc(N(C)S(=O)(=O)c2ccc(C)cc2)cc1,0,14,18,-7,2
C[C@@H](NC(=O)c1nc[nH]c1C(=O)NC1CCN(C(=O)OC(C)(C)C)CC1)c1ccccc1,2,0,0,-67*,0
Cc1cc(C(=O)OCC(=O)N2CC(C)OC(C)C2)c(C)n1-c1ccccc1 (stereo not given),.,5,7,-65*,0
SMILES,D1 potentiator,TRHR enhancer,D1 agonist,D1 antag,TRHR ag
O=C(Nc1nc2ccccc2s1)NC1CCCCC1,-6,9,7,-6,2
CCN1CCN(c2oc(-c3ccc(COc4ccc(C)cc4)o3)nc2C#N)CC1,-2,-3,1,-6,1
COc1ccc(C(=O)CCC(=O)Nc2cccc(C(C)=O)c2)cc1,2,5,-1,-15,0
Cc1ccc(C(C)C)cc1NC(=O)Nc1ccc([N+](=O)[O-])cc1,-14,-7,17,-49*,3
O=C(O)c1cc(-c2ccc3c(c2)OCO3)nc2ccc(Cl)cc12,1,33*,3,-12,0
CCc1ccc(NC(=O)c2ccc3c(c2)c(C)c(C)n3Cc2ccccc2)cc1,-4,0,1,13,0
OCCN1CCN(CC/C=C2/c3ccccc3Sc3ccc(Cl)cc32)CC1,-5,0,27,-100*,-1
O=C(NCC(c1ccco1)N1CCCC1)c1ccc(S(=O)(=O)Nc2ccc(F)cc2)cc1 (stereo not given),.,5,51*,-21,7
COc1ccc(C(=O)NNC(=S)NC(=O)c2ccco2)cc1,5,2,8,-7,2
C=CCn1c(Oc2ccc(C=O)cc2OCC)nc2c1c(=O)n(C)c(=O)n2C,-13,2,1,-61*,0
N#Cc1cc(S(=O)(=O)c2ccc(Cl)cc2)c(N)[nH]c1=O,-4,-6,2,-45*,-1
CCn1c(=O)c([N+](=O)[O-])c(NCCc2ccccc2)c2ccccc21,-2,11,5,-52*,0
CC(C(=O)Nc1ccc([N+](=O)[O-])cc1)N1CCN(C/C=C/c2ccccc2)CC1 (stereo not given),-14,1,26,-45*,2
CCN(CC)CCNC(=O)c1ccc(NC(=O)Cc2ccccc2F)cc1,2,2,1,3,1
Nc1nc2ccc(N3CCOCC3)cc2s1,-3,1,1,-34*,0
COc1ccccc1CNC(=O)c1c2c(nc3ccccc13)C(=O)N(C1CCCCC1)C2,-1,1,4,20,1
COc1ccc([C@]23Cc4cc(OC)c(OC)cc4C(O2)C2=C(CC(C)(C)CC2=O)O3)cc1,-2,-10,2,3,0
CCOc1cc(C2c3c(-c4cc(C)ccc4O)n[nH]c3C(=O)N2CCCOC(C)C)ccc1O (stereo not given),1,-5,3,22,-1
Cc1ccc(C)c(NC(=S)NC2CC3CCC(C2)N3Cc2ccco2)c1 (stereo not given),-2,6,21,-5,-1
CC1=C(C(=O)N2CCCCC2)C(c2ccc(Cl)cc2)n2c(nc3ccccc32)N1 (stereo not given),2,2,0,9,1
O=C1C(C=NCCCN2CCOCC2)=C(O)c2ccccc21,-8,1,2,-37*,0
CC(=O)Nc1ccc(N2CCN(c3ccc(F)cc3)CC2)cc1,-5,33*,3,3,0
COc1cccc(OCCn2cc(C(C)=O)c3ccccc32)c1,-1,-9,23,-32*,0
Cc1ccc(S(=O)(=O)N(C)CCCC(=O)Nc2ccc(F)cc2)cc1,-3,-1,3,-13,-1
CCN1CCN(C(=O)c2ccc3c(c2)N(Cc2ccccc2F)C(=O)c2ccccc2S3=O)CC1 (stereo not given),-1,3,2,-4,0
CCN(CC)S(=O)(=O)c1cccc(C(=O)N/N=C2\CCCC(=O)C2)c1,-2,-14,38*,21,9
Cc1cc(C)c(C(=O)NC2CC(C)(C)Cc3c2cnn3-c2cccc(F)c2)[nH]1 (stereo not given),-2,7,9,14,0

# Compound activity: PubChem BioAssay, National Center for Advancing Translational Sciences (NCATS)
